Source: PubChem (several laboratories)
KLK7 zymogen act: activators of human kallikrein-7 zymogen; P49862; purified proKLK7, EDANS-DABCYL substrate fluorescence; 100% is mature enzyme control, 0% vehicle; activation, % at 7 µM; hit rate 0.9% among 370,000; AID 652039;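 active = activation above the mean of all tested compounds plus 3 SD, computed per campaign excluding outliers beyond control limits, cut at about 13% in these data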
ADAM10 inh: inhibitors of human ADAM10; O14672; recombinant ADAM10, EDANS/DABCYL FRET peptide cleavage, 3 h; inhibition, % at 7 µM; hit rate 0.62% among 370,000;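 active = inhibition above a per-campaign cutoff equal to the mean of compounds falling between control-based bounds plus 3 SD, cut at about 20% in these data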;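 note: 0% = DMSO wells while the 100% control is not disclosed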
NRP1-CendR mod: NRP-1/CendR interaction modulation. hit rate 0.85% among 360,000. inhibition, % at 25 µM. O14786. FAM-RPARPAR peptide binding to NRP-1, fluorescence polarization;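 active = inhibition or corrected inhibition above about 18%, plus a signal ratio from 0.5 to 1.5, limit read from the data, passing the limit was not always enough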
Target sequence (O14786 whole entry, looked up): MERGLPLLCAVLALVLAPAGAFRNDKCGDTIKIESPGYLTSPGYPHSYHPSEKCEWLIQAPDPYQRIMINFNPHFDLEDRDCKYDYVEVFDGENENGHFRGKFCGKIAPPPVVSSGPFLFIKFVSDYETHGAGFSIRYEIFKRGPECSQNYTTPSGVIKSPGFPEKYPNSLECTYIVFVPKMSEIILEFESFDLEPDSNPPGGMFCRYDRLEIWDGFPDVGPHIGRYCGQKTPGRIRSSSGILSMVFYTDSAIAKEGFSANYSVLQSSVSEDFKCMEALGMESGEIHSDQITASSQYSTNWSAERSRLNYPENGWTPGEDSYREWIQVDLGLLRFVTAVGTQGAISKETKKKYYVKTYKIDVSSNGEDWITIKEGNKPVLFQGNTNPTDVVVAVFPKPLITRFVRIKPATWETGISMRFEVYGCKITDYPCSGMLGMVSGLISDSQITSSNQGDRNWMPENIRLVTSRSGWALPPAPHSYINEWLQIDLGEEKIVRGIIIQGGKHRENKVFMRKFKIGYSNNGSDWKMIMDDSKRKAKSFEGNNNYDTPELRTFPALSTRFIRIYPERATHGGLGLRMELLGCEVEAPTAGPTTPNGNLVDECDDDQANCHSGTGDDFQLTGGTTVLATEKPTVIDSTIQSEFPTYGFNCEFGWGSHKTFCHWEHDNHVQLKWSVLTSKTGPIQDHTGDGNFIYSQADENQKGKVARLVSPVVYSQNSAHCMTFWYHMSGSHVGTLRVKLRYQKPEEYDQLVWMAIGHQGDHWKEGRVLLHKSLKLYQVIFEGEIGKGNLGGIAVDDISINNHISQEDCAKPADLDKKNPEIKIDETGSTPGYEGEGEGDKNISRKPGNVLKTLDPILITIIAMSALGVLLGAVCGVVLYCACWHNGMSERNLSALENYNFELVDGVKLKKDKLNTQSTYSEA
sPLA2-III inh: Blocks human group III sPLA2 activity; Q9NZ20; QFRET BODIPY PC-A2 liposome hydrolysis, fluorescence; inhibition, % at 12.2 µM; hit rate 0.56% among 370,000;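 active = inhibition above mean plus 3 SD of compounds lying within the high and low control bounds, cut at about 19% in these data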;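 note: 0% = median of test compound wells and 100% = no enzyme DMSO wells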
ADAM17 inh: inhibitors of human ADAM17 | hit rate 0.83% among 370,000 | recombinant ADAM17, EDANS/DABCYL FRET peptide cleavage | inhibition, % at 6.95 µM | P78536 | AID 720648;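 active = inhibition above the mean of compounds lying between control limits plus 3 SD, set per campaign, cut at about 8.5% in these data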;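 note: 0% = DMSO-only wells as the low control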
ADAM10 ctr: ADAM10 inhibition, counter-screen for ADAM17 exosite hits | inhibition, % at 6.95 µM | shares compounds with ADAM17 inh | AID 743256 | recombinant ADAM10, EDANS/DABCYL FRET peptide cleavage, 3 h | hit rate 47% among 2,900;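 active = mean inhibition over the triplicate runs exceeds the activity threshold set in the earlier primary screen, cut at about 20% in these data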;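 note: 0% = DMSO wells and 100% = marimastat wells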
ADAM17 confirm: human ADAM17 inhibition, confirmation. hit rate 65% among 2,900. inhibition, % at 6.95 µM. recombinant ADAM17, EDANS/DABCYL QFRET peptide cleavage. AID 743257. shares compounds with ADAM17 inh;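 active = mean inhibition across replicates above the hit cutoff set in the primary screen, cut at about 8.5% in these data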;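 note: 0% = DMSO wells and 100% = marimastat wells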
The depositor's hits bear a star; . = no result given. Hits are enriched below; roughly 3.4% of the tested compounds scored in any of these assays.

SMILES | KLK7 zymogen act | ADAM10 inh | NRP1-CendR mod | sPLA2-III inh | ADAM17 inh | ADAM10 ctr | ADAM17 confirm
Cc1cccc(COCC(CC(C)C)N2CCN(C(=O)c3ccc(C(F)(F)F)cc3)CCC2=O)c1 (centres undefined) | 0.8 | -4.0 | -0.9 | -13.0 | -1.1 | . | .
Cc1ccc(S(=O)(=O)N/N=C/c2cccc3nccnc23)cc1 | 0.5 | 5.9 | 6.2 | 15.8 | 8.8* | 17.6 | 8.2
OC(CN1CCN(c2ncc(C(F)(F)F)cc2Cl)CC1)c1ccccc1 (centres undefined) | 0.0 | 2.5 | 5.9 | 2.0 | 10.0* | -6.7 | -2.6
COc1cc(CCN(C(C)=O)C2C(=O)Nc3ccccc3N=C2c2ccc3c(c2)OCO3)cc(OC)c1 (centres undefined) | 0.3 | -9.4 | 9.7 | -3.7 | -4.7 | . | .
CCCN(CC(=O)Nc1ccccc1OC)C(=O)c1ccc2[nH]c3c(c2c1)CC(C)CC3 (centres undefined) | 2.8 | 7.6 | 8.8 | -53.5 | 12.5* | 28.6* | 16.3*
COc1ccc(C=Nn2c(-c3ccc(F)cc3)n[nH]c2=S)c(OC)c1OC | 1.4 | -5.8 | . | -0.2 | 6.4 | . | .
O=C(CSc1ccc(-c2ccco2)nn1)c1ccc(F)cc1 | 0.1 | 18.9 | 8.3 | -23.2 | 9.4* | 6.9 | 5.9
O=C(c1ccccc1)N1N=C(c2ccccc2)CC1c1ccccc1O (centres undefined) | -0.1 | 15.2 | -3.6 | -37.0 | 10.5* | 15.1 | 10.1*
Cc1cc(SCCOc2ccccc2)nc(N)n1 | 0.0 | 4.4 | 15.2 | -3.9 | 11.1* | 0.7 | 2.8
O=C(NC1(O)C(=O)c2ccccc2C1=O)c1ccccc1 | 1.2 | 7.2 | 19.8 | -3.0 | -1.0 | . | .
C=CCC[C@H](Cc1ccc(F)cc1)C(=O)OC[C@@H](NC(=O)[C@@H](CC=C)CC(=O)N(CCO)Cc1ccccc1)C(C)(C)C | 0.5 | 19.5 | -2.6 | -20.4 | 12.4* | 38.4* | 19.4*
C=CCC[C@H](Cc1ccc(F)cc1)C(=O)OC[C@H]1CCCN1C(=O)[C@@H](CC=C)CC(=O)NCCO | 0.6 | -15.9 | -0.9 | 3.8 | -4.2 | . | .
CC(C)CNC(=S)NC1CC2CCCC(C1)N2Cc1cccs1 (centres undefined) | 0.5 | 8.2 | -9.8 | 14.4 | 12.2* | 11.0 | 7.3
CC(=O)c1cccc(NC(=O)C2C(c3ccccc3)C2(Cl)Cl)c1 (centres undefined) | 0.6 | -2.0 | 1.0 | -7.3 | 1.8 | . | .
Cc1[nH]n(-c2ncc(-c3ccccc3)s2)c(=O)c1C(c1ccc(Br)cc1)C(C#N)C#N (centres undefined) | -1.0 | 14.7 | -38.2 | -0.9 | 8.7* | 14.3 | 12.4*
Cc1nc(C)c(-c2nnc(-c3ccc(C(C)(C)C)cc3)o2)cc1C(=O)NN | -0.1 | 13.5 | -5.0 | 7.2 | 10.1* | 1.5 | 5.1
CCC(C)c1ccccc1NC(=O)COC(=O)c1ccc2[nH]c3c(c2c1)CCCC3 (centres undefined) | 2.5 | 1.7 | 20.1 | -66.2 | 10.5* | -1.0 | 5.9
COc1ccc(C2=NN(C(=O)CSC3=NN4CCCC(=O)N=C4S3)C(c3cccc(OC)c3OC)C2)cc1 (centres undefined) | 0.3 | 13.3 | 8.0 | 0.0 | 10.2* | -2.5 | -0.2
CC(C)(C)CCNc1nc(-c2ccccn2)nnc1-c1ccccc1 | . | -3.0 | . | -1.4 | -3.1 | . | .
CN(Cc1ccccc1)C(=O)c1ccc(NC(=O)Cc2ccc(NC(=O)C3CCCN(C(=O)C4CCCCC4)C3)cc2)cc1 (centres undefined) | 0.2 | 14.7 | 0.2 | -37.0 | 10.2* | 14.2 | 4.7
Cc1ccc(C(=O)n2ccc3ccc(-c4ccc5ccn(Cc6ccccc6)c5c4)cc32)cc1 | -3.3 | -20.3 | . | 3.1 | -6.1 | . | .
CNc1cc(-n2nc(C)cc2-c2ccccc2)ncn1 | 0.9 | 1.2 | -2.1 | 2.0 | -7.9 | . | .
O=C(NCCc1c[nH]c2ccccc12)OCc1cn(Cc2ccccc2F)nn1 | -0.1 | -12.5 | . | -66.6 | -6.1 | . | .
O=C(/C=C/c1cccc([N+](=O)[O-])c1)NCCSCc1cccc(Cl)c1 | 0.1 | 18.9 | 9.1 | -13.0 | 12.6* | 21.8* | 12.1*
COC(=O)[C@]12C[C@H](CC(=O)NCCCN3CCCC3=O)C(=O)N(Cc3ccco3)C1=C[C@H](C(C)(C)C)O[C@@H]2C | 0.9 | -4.6 | . | 2.5 | -3.9 | . | .
SMILES | KLK7 zymogen act | ADAM10 inh | NRP1-CendR mod | sPLA2-III inh | ADAM17 inh | ADAM10 ctr | ADAM17 confirm
O=C(N=c1ccn(-c2nc3ccccc3nc2NS(=O)(=O)c2ccccc2)cc1)c1ccccc1Cl | 1.8 | 5.4 | -2.0 | -19.8 | -5.5 | . | .
COc1cccc(C(O)c2nc(-c3ccccc3OC)cs2)c1 (centres undefined) | 0.1 | -3.1 | 3.5 | -8.9 | -2.6 | . | .
O=C(OC(C(=O)Nc1cc(Cl)cc(Cl)c1)c1ccccc1)C1=COCCO1 (centres undefined) | -0.3 | 14.2 | 6.3 | -44.5 | 9.8* | 31.2* | 15.5*
CS(=O)(=O)N(CC(=O)O)c1ccc(C23CC4CC(CC(C4)C2)C3)cc1 | -0.2 | 6.3 | -3.4 | -10.2 | 1.9 | . | .
COc1ccccc1N1CCN(c2nc(N)c(C#N)c(CC#N)c2C#N)CC1 | -1.2 | 11.6 | -24.1 | -19.4 | 20.1* | 10.2 | 10.6*
COc1ccc(/C(C)=N/N=C(N)N)c(O)c1 | -0.1 | 3.7 | 1.3 | 0.5 | 0.5 | . | .
O=C(CSc1nnc(-c2cnccn2)n1-c1ccccc1)c1ccc(F)cc1 | -0.3 | -2.3 | . | -33.1 | 0.3 | . | .
CN1CCCN(C(=O)CSc2nnc(-c3cccnc3)n2C2CCCCC2)CC1 | 0.7 | -6.8 | . | 6.8 | -4.1 | . | .
CC1(Cc2ccc(OC(F)(F)F)cc2)C(=O)Nc2ccc(OC(F)(F)F)cc21 (centres undefined) | 0.1 | 18.2 | -5.7 | 12.2 | 10.6* | 50.8* | 25.4*
CCCCC[C@@H](C)N1C[C@@H](COCc2ccccc2)Oc2cc(N3CCC[C@H]3CO)ccc2S1(=O)=O | -0.9 | 17.6 | -1.4 | -12.6 | 9.9* | 23.2* | 15.2*
O=C(CN1CCc2onc(-c3ccc(-n4cc(-c5ccccc5)nn4)cc3)c2C1=O)N1CCOCC1 | -0.2 | -2.2 | . | -1.3 | -2.5 | . | .
O=C(NCc1c(F)cccc1F)C1C2C=CC3(CN(Cc4ccccc4)C(=O)C13)O2 (centres undefined) | -0.1 | -2.2 | . | 1.5 | -1.1 | . | .
COc1cccc(/C=N/NC(=O)CN(CCc2ccccc2)S(=O)(=O)c2ccc(NC(C)=O)cc2)c1 | 0.1 | 4.1 | 5.1 | -15.8 | 10.8* | 23.6* | 14.3*
